Test results taken from PubChem BioAssay (NCI).
Several values for one entry are separate records, joined by “and”; a condition that tells them apart may be missing. Equal entries are not always repeated. About 83,000 compounds went through this panel and 20% of them were active in at least one assay; those are over-represented in the sample as a whole.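 A percent growth of 40 corresponds to 60% growth inhibition; 0 means no net growth; -100 means all cells died. Active threshold: below 10.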 Unmarked numbers belong to inactive results. Activity calls are given as the source filed them.

Assays:
Assay in all cases: NCI-60 one-dose screen, 48 h (100 = growth as untreated, 0 = no growth, -100 = all killed)
Conditions in all cases: 10 µM unless noted
MOLT-4 leukemia = test system: MOLT-4 leukemia
RPMI-8226 leukemia = test system: RPMI-8226 leukemia
OVCAR-8 ovarian = test system: OVCAR-8 ovarian
OVCAR-5 ovarian = test system: OVCAR-5 ovarian
OVCAR-4 ovarian = test system: OVCAR-4 ovarian
SK-OV-3 ovarian = test system: SK-OV-3 ovarian
IGROV1 ovarian = test system: IGROV1 ovarian
OVCAR-3 ovarian = test system: OVCAR-3 ovarian
HS 578T breast = test system: HS 578T breast
NCI/ADR-RES ovarian = test system: NCI/ADR-RES ovarian
T-47D breast = test system: T-47D breast
BT-549 breast = test system: BT-549 breast
MDA-MB-435 melanoma = test system: MDA-MB-435 melanoma
SW-620 colon = test system: SW-620 colon
MCF7 breast = test system: MCF7 breast
HCT-116 colon = test system: HCT-116 colon
HCC-2998 colon = test system: HCC-2998 colon
KM12 colon = test system: KM12 colon
SR leukemia = test system: SR leukemia

SMILES | growth (MOLT-4 leukemia) | growth (RPMI-8226 leukemia) | growth (OVCAR-8 ovarian) | growth (OVCAR-5 ovarian) | growth (OVCAR-4 ovarian) | growth (SK-OV-3 ovarian) | growth (IGROV1 ovarian) | growth (OVCAR-3 ovarian) | growth (HS 578T breast) | growth (NCI/ADR-RES ovarian) | growth (T-47D breast) | growth (BT-549 breast) | growth (MDA-MB-435 melanoma) | growth (SW-620 colon) | growth (MCF7 breast) | growth (HCT-116 colon) | growth (HCC-2998 colon) | growth (KM12 colon) | growth (SR leukemia)
CC(C)c1cccc(C(C)C)c1O | 84% and 115% | 101% and 100% | 102% | 106% and 112% | 107% and 95.3% | 113% and 96.9% | 107% | 112% and 101% | 105% and 94.9% | 108% and 106% | 95% and 93.2% | 104% and 97.8% | 104% and 100% | 106% and 112% | 91.1% | 101% and 95.8% | 105% and 115% | 111% and 105% | 
OCCNC1CCCCC1 | 89.2% |  | 112% |  | 111% | 105% | 111% | 112% | 108% | 115% | 98.4% | 113% | 106% | 108% | 101% |  |  | 107% | 94.2%
Cn1cc(C(=O)C[n+]2ccccc2)c2ccccc21 | 103% | 98.2% | 114% | 105% | 90.4% | 101% | 103% | 109% | 96.8% | 100% | 86.9% | 95.3% | 105% |  | 101% | 97.5% | 106% | 91.5% | 
O=C1NC(=O)C(=C/C=C/c2ccccc2)C(=O)N1 | 4.09% (active) |  | -3.62% (active) | 37% | 26.8% | 62.9% | 7.61% (active) |  | 39.4% | -29.1% (active) | 32.2% | 36.6% | 3.9% (active) | -76.4% (active) | 14.2% | -78.5% (active) | 62.1% | -40.1% (active) | 
COC12CC3C4=CCOC5CC(=O)N6c7ccccc7C1(CCN2C4)C6C53 (centres undefined) |  | 104% | 91.8% | 121% | 97.5% | 107% | 108% | 117% | 117% | 111% | 103% | 96.3% | 114% | 107% | 95.2% | 108% | 96% | 105% | 
Cc1ccc(C(=O)O[C@H](C(=O)O)[C@H](OC(=O)c2ccc(C)cc2)C(=O)O)cc1 | 90.9% | 106% | 98.8% | 114% | 103% | 96.9% | 103% | 111% | 128% | 99.1% |  | 101% | 104% | 105% | 105% | 103% |  | 112% | 
N#CC(NC(=O)CCl)=C(Cl)Cl | -33.6% (active) |  | -39.3% (active) |  | 21.1% | 88.5% | -38.6% (active) | -30.9% (active) | 14.8% | 11.8% | -30% (active) | 38.9% | 5.03% (active) | -50.1% (active) | 18.5% |  |  | 56.8% | -18.2% (active)
CN(C)C(=S)SSC(=S)N(C)C | 92.3% | 85.6% and 70% | 95.4% and 104% | 97.4% and 110% | 107% and 106% | 122% and 113% | 99.1% | 88.5% and 112% | 101% and 112% | 110% and 113% | 85.8% and 95.4% | 101% and 111% | 97.3% | 69.2% and 98% | 70.9% | 99% | 109% | 81.8% and 95.8% | 
Nc1c(Cl)c(Cl)nc(C(=O)O)c1Cl | 70.2% | 123% | 94.2% | 111% | 95.4% | 99.9% | 29.9% | 107% | 104% | 101% | 101% |  | 106% | 99.1% | 95.2% | 97.3% | 95.7% | 101% | 
